In PubChem BioAssay (NCATS):
Records with an inconclusive call do not appear. The source made the active and inactive calls. The call rests on the fitted dose curve; in most records, active means well fitted curve in the direction sought with a large enough effect; inconclusive means small, poorly fitted or top-dose-only effect, or another doubt; inactive means no such curve, though single readings can be large; an effect the other way counts as inactive or inconclusive. Residues, ends and D or L forms follow the SMILES beside them. *: point of attachment. Cbz = O=C(OCc1ccccc1)*

How the values were obtained:
[1] = molecular target: Single-stranded DNA cytosine deaminase (Homo sapiens) (UniProt Q9GZX7); test: Validation qHTS assay for inhibitors of Activation Induced Cytidine Deaminase (AID): AID signal (AID 1347429); further: potency means the concentration at half of the fitted maximal effect
Single-stranded DNA cytosine deaminase (Homo sapiens), sequence (Q9GZX7 whole entry, looked up): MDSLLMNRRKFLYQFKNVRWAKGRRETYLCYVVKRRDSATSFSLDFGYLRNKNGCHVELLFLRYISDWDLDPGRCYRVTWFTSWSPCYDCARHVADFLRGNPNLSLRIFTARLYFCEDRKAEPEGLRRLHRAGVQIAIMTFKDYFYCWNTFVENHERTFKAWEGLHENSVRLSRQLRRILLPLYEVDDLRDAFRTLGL
Summary of the method: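 Compounds (final up to 114 uM) preincubated with AID plus UDG; 250 nM DJC20/DJC23 substrate mix (4x stock) added, 4 hr at room temperature, then NaOH, 30 min. Read 1 fluorescence at 540 nm excitation, 590 nm emission.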

[2] = Primary qHTS for inhibitors of La Crosse Virus (LACV) - induced cell death in SH-SY5Y cells (AID 1508616);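 further: top concentration of the series differs between compounds; 0% = infected DMSO wells and 100% = uninfected DMSO wells; higher means more rescue of cells from virus-induced death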
Summary of the method: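 Rescue of virus-induced death was read as ATPLite luminescence after 6 days at 37C, scaled between DMSO wells with LACV and without virus. Cells were SH-SY5Y, 6000/well, infected at 0.01 MOI after compound addition.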

[3] = Primary qHTS for small molecule stabilizers of the endoplasmic reticulum resident proteome: Secreted ER Calcium Modulated Protein (SERCaMP) assay (AID 1508630); further: on the % scale 0 is the no-effect control and ±100 the full control effect
Summary of the method: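 The SH-SY5Y reporter protocol was run at 3 concentrations up to 38.3 uM (primary) or 11 concentrations (follow-up): 16 h compound, 100 nM thapsigargin for 4 h, then extracellular luciferase luminescence.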

[4] = molecular target: Calcium and integrin-binding protein 1 (Homo sapiens) (UniProt Q99828); test: Validation qHTS for Identification of Calcium Integrin Binding protein 1 (CIB1) Competitor (AID 1508618); further: on the % scale 0 is the no-effect control and ±100 the full control effect
Calcium and integrin-binding protein 1 (Homo sapiens), sequence (Q99828 whole entry, looked up): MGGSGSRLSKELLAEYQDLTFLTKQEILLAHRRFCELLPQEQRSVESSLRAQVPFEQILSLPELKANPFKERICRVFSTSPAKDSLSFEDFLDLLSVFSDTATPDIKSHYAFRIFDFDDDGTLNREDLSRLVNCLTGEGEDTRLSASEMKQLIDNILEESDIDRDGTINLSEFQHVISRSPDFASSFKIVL
Summary of the method: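 Fluorescence polarization with 1 uM CIB1-GST and 100 nM FITC-alphaIIb peptide in HEPES pH 7.4, NaCl, 5 mM CaCl2, Tween20. Compounds at up to 114 uM final, preincubated with protein 15 min; read after 15 min more at RT.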

Papain (Carica papaya) = Papain (Carica papaya) (UniProt P00784); test: Primary qHTS assay for inhibitors of the protease papain (AID 1645873);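 further: papain turnover of Z-FR-AMC read as the AMC fluorescence gain over 10 min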; further: potency means the concentration at half of the fitted maximal effect
Papain (Carica papaya), sequence (P00784 whole entry, looked up): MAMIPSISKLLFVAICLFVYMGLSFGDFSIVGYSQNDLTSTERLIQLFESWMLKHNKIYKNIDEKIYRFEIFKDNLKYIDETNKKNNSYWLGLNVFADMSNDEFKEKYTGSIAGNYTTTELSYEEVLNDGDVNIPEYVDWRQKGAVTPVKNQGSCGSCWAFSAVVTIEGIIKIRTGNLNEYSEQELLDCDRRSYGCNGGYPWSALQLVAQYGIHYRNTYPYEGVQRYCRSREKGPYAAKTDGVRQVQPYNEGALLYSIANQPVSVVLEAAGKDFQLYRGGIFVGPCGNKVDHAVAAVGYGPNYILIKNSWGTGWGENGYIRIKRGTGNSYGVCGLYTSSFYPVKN

[5] = Confirmatory qHTS for small molecule stabilizers of the endoplasmic reticulum resident proteome: Secreted ER Calcium Modulated Protein (SERCaMP) assay (AID 1508628); further: nearly all actives have a fitted effect of over 40% in size; further: potency means the concentration at half of the fitted maximal effect
Summary of the method: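 Reporter secretion upon ER calcium depletion (100 nM thapsigargin, 4 h, 37C) is measured as medium luminescence with coelenterazine, after 16 h compound pretreatment of SH-SY5Y-GLuc-SERCaMP cells; primary at three concentrations up to 38.3 uM, follow-up at 11 (up to 76.6 uM).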

[6] = Counterscreen qHTS for small molecule stabilizers of the endoplasmic reticulum resident proteome: GLuc-NoTag assay (AID 1508627);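 further: series mostly up to about 76 µM; 0% = thapsigargin alone and -100% = DMSO vehicle control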
Summary of the method: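 Counterscreen line: SH-SY5Y-GLuc-NoTag cells, treated with compound 19 hr before a 4 hr, 100 nM thapsigargin calcium depletion. Secreted Gaussia luciferase in the medium was measured by luminescence after coelenterazine was added (0.07x final), with cells unlysed.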

[7] = Cell Viability qHTS for small molecule stabilizers of the endoplasmic reticulum resident proteome (AID 1508629); conditions: cell viability counter-screen, 100 nM thapsigargin for final 4 h;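 further: human SH-SY5Y neuroblastoma cells carrying the GLuc-SERCaMP reporter; compound exposure about 46 h in total before the viability read; on the % scale 0 is the no-effect control and ±100 the full control effect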

O=c1onc2cnc3ccccc3n12
inactive: Potency [1] | Potency [2] | Potency [3]

c1ccc(C2CN3CCSC3=N2)cc1 (stereo not drawn)
inactive: Potency [1] | Potency [2] | Potency [4] | Potency (Papain (Carica papaya))

CC(C)[C@H](NC(=O)OCc1ccccc1)C(=O)N[C@H](C=O)Cc1ccccc1 (Cbz-Val-Phe-aldehyde)
inactive: Potency [1] | Potency [2] | Potency [3]

CCCC[C@@]1(C2CCCC2)Cc2cc(OCC(=O)O)c(Cl)c(Cl)c2C1=O
active: Potency (Papain (Carica papaya)) 25.1 µM
inactive: Potency [1] | Potency [2] | Potency [3]

CO/N=C(\C(=O)N[C@@H]1C(=O)N2C(C(=O)O)=C(CSc3nc(=O)c(O)nn3C)CSC12)c1csc(N)n1 (stereo partly drawn)
inactive: Potency [1] | Potency [2] | Potency [3]

Cc1nc(N=Nc2cc(S(=O)(=O)O)c3cc([N+](=O)[O-])cc(S(=O)(=O)O)c3c2)c(COP(=O)(O)O)c(C=O)c1O
inactive: Potency [1] | Potency [2] | Potency [3]

O=C(O)c1cc(=O)cc(C(=O)O)[nH]1
inactive: Potency [1] | Potency [2] | Potency [4] | Potency (Papain (Carica papaya))

CN1Cc2sccc2C(c2ccc(O)c(O)c2)C1 (stereo not drawn)
inactive: Potency [1] | Potency [2] | Potency [4] | Potency (Papain (Carica papaya))

Cn1c(=O)c2c(nc(/C=C/c3cccc(Cl)c3)n2C)n(C)c1=O
active: Potency (Papain (Carica papaya)) 3.55 µM
inactive: Potency [1] | Potency [2] | Potency [3]

CC(=O)SC1CC2=CC(=O)CC[C@]2(C)C2CC[C@@]3(C)C(CC[C@@]34CCC(=O)O4)C12 (stereo partly drawn)
inactive: Potency [1] | Potency [2] | Potency [4] | Potency (Papain (Carica papaya))

CCC1(O)CC2CN(CCc3c([nH]c4ccccc34)[C@@](C(=O)OC)(c3cc4c(cc3OC)N(C)C3[C@]45CCN4CC=C[C@@](CC)([C@@H](OC(C)=O)[C@]3(O)C(=O)OC)[C@H]45)C2)C1 (stereo partly drawn)
inactive: Potency [1] | Potency [2] | Potency [3]

CCCCCCC/C=C\CCCCCCCCC(=O)O
inactive: Potency [2] | Potency [3]
active: Potency [1] 70.8 µM

CCCCC[C@H](CC(=O)NO)C(=O)N[C@H](C(=O)N1CCC[C@H]1CO)C(C)C
inactive: Potency [1] | Potency [2] | Potency [3] | Potency (Papain (Carica papaya))

N#CC(=C(\N)Sc1ccccc1N)/C(C#N)=C(/N)Sc1ccccc1N
inactive: Potency [1] | Potency [2] | Potency [3]

Nc1ncnc2c1nc(Br)n2C1OC2COP(=O)(O)O[C@@H]2C1O (stereo partly drawn)
inactive: Potency [1] | Potency [2] | Potency [3] | Potency (Papain (Carica papaya))

CNc1ncnc2c1ncn2[C@H]1C[C@H](OP(=O)(O)O)[C@@H](COP(=O)(O)O)O1
inactive: Potency [1] | Potency [2] | Potency [4] | Potency (Papain (Carica papaya))

CCCCS(=N)(=O)CC[C@H](N)C(=O)O (stereo partly drawn)
inactive: Potency [1] | Potency [2] | Potency [4] | Potency (Papain (Carica papaya))

Cc1ccccc1/C=C/C1=NCCN1
active: Potency [5] 11.2 µM
inactive: Potency [1] | Potency [2] | Potency (Papain (Carica papaya))

NC1(C(=O)O)CC1
inactive: Potency [1] | Potency [2] | Potency [4] | Potency (Papain (Carica papaya))

C=C1C[C@@]23CC[C@H]4[C@@](C)(CCC[C@@]4(C)C(=O)OC4OC(CO)C(O)C(O)C4O)[C@@H]2CC[C@]1(OC1OC(CO)C(O)C(O)C1OC1OC(CO)C(O)C(O)C1O)C3 (stereo partly drawn)
inactive: Potency [1] | Potency [2] | Potency [4] | Potency (Papain (Carica papaya))

C=CCNc1ncnc2ccc(Br)cc12
inactive: Potency [1] | Potency [2] | Potency [4] | Potency (Papain (Carica papaya))

C#CC(N)CCC(=O)O (stereo not drawn)
inactive: Potency [1] | Potency [2] | Potency [4] | Potency (Papain (Carica papaya))

Fc1ccc(CN(C2=NCCN2)c2c(Cl)cccc2Cl)cc1
inactive: Potency [1] | Potency [2] | Potency [4] | Potency (Papain (Carica papaya))

Oc1ccc(/C=C/c2ccc(/C=C/c3ccc(O)cc3)c(Br)c2)cc1
inactive: Potency [1] | Potency [2] | Potency [4] | Potency (Papain (Carica papaya))

N[C@@H](Cc1c[nH]c2ccccc12)C(=O)O
inactive: Potency [1] | Potency [2] | Potency [4] | Potency (Papain (Carica papaya))

O=C(O)/C(=C/c1c(C(=O)O)[nH]c2cc(Cl)cc(Cl)c12)c1ccccc1
inactive: Potency [1] | Potency [2] | Potency [3]

CCCCCCCCCCCCCCC[C@H](O)[C@H](N)CO
inactive: Potency [1] | Potency [2] | Potency [6] | Potency [5] | max response [7] -0.696% | Potency (Papain (Carica papaya))

NCC(O)c1ccc(O)c(O)c1 (stereo not drawn)
inactive: Potency [1] | Potency [2] | Potency [3]

Nc1nc2[nH]c(=O)cnc2c(=O)[nH]1
inactive: Potency [1] | Potency [2] | Potency [4] | Potency (Papain (Carica papaya))

C/C(=C\c1ccc(C(=O)O)cc1)c1ccc2c(c1)C(C)(C)CCC2(C)C
inactive: Potency [1] | Potency [2] | Potency [3]

O=C(O)CCC(=O)N1CCCC1C(=O)O (stereo not drawn)
inactive: Potency [1] | Potency [2] | Potency [6] | Potency [5] | Potency (Papain (Carica papaya))

O=c1[nH]c2cc(Cl)ccc2c(O)c1-c1ccc(Oc2ccccc2)cc1
inactive: Potency [1] | Potency [2] | Potency [4] | Potency (Papain (Carica papaya))

COc1ccccc1N1CCN(CCN(C(=O)c2ccc(F)cc2)c2ccccn2)CC1
inactive: Potency [1] | Potency [2] | Potency [4] | Potency (Papain (Carica papaya))

N#Cc1cc2nc(O)c(O)nc2cc1[N+](=O)[O-]
inactive: Potency [1] | Potency [2] | Potency [3]

Cc1cccc(C2CN(C)CCc3c2cc(O)c(O)c3Cl)c1 (stereo not drawn)
inactive: Potency [1] | Potency [2] | Potency [4] | Potency (Papain (Carica papaya))

C[C@H](O)C(=O)C1=Nc2c(nc(N)[nH]c2=O)NC1
inactive: Potency [1] | Potency [2] | Potency [3]
active: Potency (Papain (Carica papaya)) 28.2 µM

NC(=O)CNCCC(c1ccccc1)c1ccccc1
inactive: Potency [1] | Potency [4] | Potency [3] | Potency (Papain (Carica papaya))

c1ccc(CN2CCC3(CCCc4ccccc43)CC2)cc1
inactive: Potency [1] | Potency [4] | Potency [3] | Potency (Papain (Carica papaya))

O=C1OC(=O)C2C3CCC(O3)C12 (stereo not drawn)
inactive: Potency [1] | Potency [4] | Potency [3] | Potency (Papain (Carica papaya))

N#Cc1cc([N+](=O)[O-])c2sc(C(N)=O)[n+]([O-])c2c1
inactive: Potency [1] | Potency [4] | Potency [6] | Potency [5] | Potency (Papain (Carica papaya))
